According to PubChem BioAssay (NCATS):
Inconclusive results are not listed. Entries that show only a call come without a potency. The source made the active and inactive calls. The call rests on the fitted dose curve; in most records, active means well fitted curve in the direction sought with a large enough effect; inconclusive means small, poorly fitted or top-dose-only effect, or another doubt; inactive means no such curve, though single readings can be large; an effect the other way counts as inactive or inconclusive.

Test: Quantitative High-Throughput drug screen in 47 multiple myeloma cell lines against the NCATS MIPE library collection: KHM11_PLB cell viability assay (AID 1918962)
Details: KHM11 myeloma cell viability, CellTiter-Glo ATP luminescence, 48 h; series mostly up to 45.8 µM
Method in brief: (§1)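 CellTiter-Glo luminescence (ATP) after 48 h compound exposure, 37C/5% CO2; 500 cells/well; MIPE 4.0 approved/investigational drugs pinned in; DMSO = 100%, media only = 0% viability.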
Further: nearly all actives have a fitted effect of over 35% in size.
Potency means the concentration at half of the fitted maximal effect.

| Structure (SMILES) | Potency |
| --- | --- |
| CC1(N2CCC(n3c([C@@H]4CCCNC4)nc4ccccc43)CC2)CCCCCCC1 | 6.62 µM (active) |
| CSCC[C@@H](NC(=O)[C@@H](Cc1ccccc1)NC(=O)CNC(=O)CNC(=O)[C@@H](N)Cc1ccc(O)cc1)C(=O)O | inactive |
| C[C@@H]1O[C@@H](O[C@@H]2C=C3CC[C@@H]4[C@@H](CC[C@]5(C)[C@H](c6ccc(=O)oc6)CC[C@@]45O)[C@@]3(C)CC2)[C@H](O)[C@H](O)[C@H]1O | 0.0296 µM (active) |

Test: Quantitative High-Throughput drug screen in 47 multiple myeloma cell lines against the NCATS MIPE library collection: JIM3_ECACC cell viability assay (AID 1918963)
Details: JIM3 myeloma viability, CellTiter-Glo ATP, 48 h; series mostly up to 45.8 µM
Method in brief: as §1

| Structure (SMILES) | Potency |
| --- | --- |
| CCOC(=O)c1c(C(C#N)=CN)c2ccc(Cl)c(Cl)c2n1C | inactive |
| COc1ccc2c(c[n+](C)c3c4cc5c(cc4ccc23)OCO5)c1OC | 7.43 µM (active) |
| O=S(=O)(CC1CS1)c1ccc(Oc2ccccc2)cc1 (centres undefined) | 16.6 µM (active) |
| CCOP(=O)(OCC)C(C)NC(=O)N(CCCl)N=O (centres undefined) | inactive |
| O=C(N[C@H]1CN2CCC1CC2)c1ccc(Cl)cc1 | inactive |
| CCNC(=O)C[C@@H]1N=C(c2ccc(Cl)cc2)c2cc(OC)ccc2-n2c(C)nnc21 | 6.62 µM (active) |
| C[C@H]([C@H](O)CCC(C)(C)O)[C@H]1CC[C@@]2(O)C3=CC(=O)[C@@H]4C[C@@H](O)[C@@H](O)C[C@]4(C)[C@@H]3CC[C@]12C | inactive |
| CC(=CCCC1=CCC(C2=CC(=O)OC2O)OC1O)CCC1=C(C)CCCC1(C)C (centres undefined) | inactive |
| CCCN1CCO[C@@H]2c3cc(O)ccc3OC[C@@H]21 | inactive |
| COc1ccc2c(c1)[C@]13CCCCC1C(C2)N(C)CC3 (some centres undefined) | inactive |
| CCN(CC)C(=O)c1ccc(C2=CC3(CCNCC3)Oc3cccc(O)c32)cc1 | inactive |
